This is an account of results in PubChem BioAssay (NCI).

The panel holds about 83,000 compounds, 20% with a hit somewhere; the sample as a whole holds those more often.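 Results are percent growth after 48 hours of single-concentration exposure. 100 means growth as in untreated cells, lower positive values show inhibition; negative values down to -100 show cell death.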 A number with no mark means an inactive call. Calls of active or inactive are those of the source.

In this test the test system is MOLT-4 leukemia. Nature of the test: NCI-60 one-dose screen, 48 h (100 = growth as untreated, 0 = no growth, -100 = all killed). The following applies: 10 µM unless noted. The procedure:
Growth inhibition of the MOLT-4 human tumor cell line is measured as a screen for anti-cancer activity. Cells are grown in 96 well plates and exposed to the test compound for 48 hours. Compounds are tested at a single concentration, which is 10^-5 M for most compounds. The reported endpoint is percent growth (GI% or GIPRCNT), where numbers from 0 - 100% represent growth inhibition, and numbers from -100% - 0 represent cell death. For example, a value of 40 represents 60% growth inhibition. A value of 0 means no net growth occurred over the course of the experiment. A value of -40 indicates 40% of cells at the beginning of the experiment died by the end of the experiment. A value of -100 means all cells are dead at the end of the experiment.
NCI-60 Human Tumor Cell Lines Screen was performed using the standard one-dose NCI protocol, which is described in more detail at https://dtp.cancer.gov/discovery_development/nci-60/default.htm.
Compounds with GIPRCNT values below 10 were considered active. Activity score was based on GIPRCNT using the following formula: […]
Score is 0 for GIPRCNT values of 100 or above, 50 for GIPRCNT values of 0, and 100 for GIPRCNT values of -100.
`c1ccc(N2N=C(c3cccc(Nc4ccncc4)c3)CC2c2ccc3c(c2)OCO3)cc1` (stereo not given): the growth was 7.98% (active).

Regarding `COc1cc(COC(=O)CCCCC[P+](c2ccccc2)(c2ccccc2)c2ccccc2)c(OC)c2c1OCO2`, the growth was 93.3%.

Turning to `COC(=O)C(c1ccccc1)C(CC(=O)c1ccccc1)c1ccccc1` (stereo not given), the growth is 71%.

For `CCN(CC)S(=O)(=O)c1cccc([N+](=O)[O-])c1`, the growth is 105%.

For the compound `Nc1c(C(=O)Nc2ccc(Cl)cc2)cc(-c2nc3ccccc3s2)c(=O)n1NS(=O)(=O)c1ccc(Cl)cc1`, the growth was 91.5%.

Regarding `CN1C(=O)N(C)C2NC(N/N=C/c3ccccc3)=NC21` (stereo not given), the growth was 103%.

On to `CN1CCN(c2cnc(C(=O)Nc3cc(F)cc4cccnc34)cn2)CC1`, for which the growth is 23.5%.

In the case of `CC(=O)Nc1ccc(S(=O)(=O)NC2CCCCC2)cc1`, the growth is 101%.

As for `COc1ccc(CNC(=O)COc2ccc(/C=N/Nc3nc4ccccc4s3)cc2)cc1`, the growth is 76.5%.

In the case of `S=c1[nH]cccc1-c1nnc2n1Nc1nc3ccc(Cl)cc3cc1CS2`, the growth is 92.3%.

For the compound `CC(=O)O[C@H]1CC[C@@]2(C)[C@@H](CC[C@@H]3[C@@H]2CC[C@@]2(C)[C@H]3CC[C@]2(O)C(C)=O)C1`, the growth was 97.6%.

For the compound `COc1ccc(C(=O)c2cc(C)c(OC)c(C)c2)c(OC)c1O`, the growth is 23.4%.

As to `Cc1ccc(C2CC(c3cccc(Nc4ccncc4)c3)=NN2c2ccccc2)cc1` (stereo not given), the growth was -26.8% (active).

Take `CCc1c(Nc2ccc(C)cc2)[nH]c(N)nc1=S`: the growth was 110%.

For `O=C(/C=C/c1ccc[nH]1)c1ccc(-n2ccc(C(F)(F)F)n2)cc1`, the growth was 72.5%.

Consider `COc1cccc(NC(=O)c2cccc(-c3cc(=O)c4c(OC)c(OC)c(OC)cc4o3)c2)c1`, for which the growth was 48.5%.

Turning to `O=C1CCC(NC(=S)Nc2ccccc2)N1` (stereo not given), the growth is 106%.

As to `CCSc1ccc2c(c1)N(CCCN1CCN(C)CC1)c1ccccc1S2`, the growth was 18.5%.

With `COc1ccc(-c2c[nH]c(C(=O)O)c2-c2cc(OC)c3c(c2OC)OCO3)cc1`, the growth was 102%.

For the compound `COc1ccc(C2=C(c3ccccc3)c3ccc(OC(C)=O)cc3OC2(C)C)cc1`, the growth is 4.69% (active).

`Nc1c(C(=O)Nc2cccc3ccncc23)sc2nc3c(cc12)C(=O)CCC3`: the growth was 85.2%.

Regarding `O=C1NC(=O)C(=Cc2cn(Cc3ccccn3)c3ccccc23)C(=O)N1`, the growth is 100%.

As to `CCNC(=S)NNC(=O)c1cc2ccc1CCc1ccc(cc1)CC2`, the growth was 102%.

With `COc1cccc(-c2nc3occn3c2-c2ccnc(NCCCNS(=O)(=O)c3cccc(F)c3)n2)c1`, the growth is 67.7%.

For the compound `O=C(O)C(/C=C/c1ccco1)=N\Nc1nc(-c2ccc(Cl)cc2)cs1`, the growth is 40.9%.

Turning to `CCOC(=O)c1c(O)cc(-c2ccccc2)cc1-c1sc(N(C)Cc2ccccc2)nc1Cl`, the growth was 94.4%.

`COc1ccc(C(O)c2cc3c(N)c(C(=O)Nc4cccc(Br)c4C)sc3nc2C)cc1` (stereo not given): the growth was 23.1%.

Take `CS(=O)(=O)c1ccc(-c2cc3c(oc2=O)-c2ccccc2OC3O)cc1` (stereo not given): the growth is 86.3%.

For `C1=C2CNCC3=Cc4ccc5ccccc5c4OC23Oc2c1ccc1ccccc21`, the growth is 45.8%.

Take `Cc1ccc(C2CC(c3cccc(Nc4ccncc4)c3)=NN2c2cc(Cl)cc(Cl)c2)cc1` (stereo not given): the growth is 1.74% (active).

As to `COc1cc(NCCCN(CC(C)C)C2CCCC2)c2ncccc2c1`, the growth is 71%.

Take `COc1ccc(-c2nc3sccn3c2/C=C/C(=O)c2cc(OC)c(OC)c(OC)c2)cc1`: the growth was 29.8%.

With `N/C(=N\N=C\c1cc2ccccc2[nH]1)N/N=C/c1cc2ccccc2[nH]1`, the growth was 84.6%.

With `COc1ccc(NC(=O)c2sc3nc(C)c(C(=O)c4ccc(OC)cc4)cc3c2N)cc1`, the growth is 27.5%.

As to `COc1cc2ncnc(Nc3ccc(C(=O)/C=C/c4ccc(C(F)(F)F)cc4F)cc3)c2cc1OC`, the growth was 68.3%.

In the case of `FC(F)(F)c1cccc(Nc2ccccc2)c1`, the growth was 89.9%.

With `CCOc1ccc(/C=N/Nc2cc(C)nc3ccc(Cl)cc23)cc1`, the growth was -30.5% (active).

For `CC(O)/C=C/C=C/C(O)CC/C=C/C(=O)NCC(C)(C)O` (stereo not given), the growth was 76.2%.

On to `COC(=O)N[C@H]1CCc2cc(OC)c(OC)c(OC)c2-c2ccc(SC)c(=O)cc21`, for which the growth is 9.69% (active).

In the case of `COc1ccc(/C=C/C(=O)c2ccc(OC)c(OC)c2)cc1O`, the growth is 67.2%.
